Assay results as given in PubChem BioAssay.
Activity calls are given as the source filed them. Unless noted, how the calls were made is not given here.

How the values were obtained:
[1] = HepG2 liver cancer cell viability effects, profiling panel, resazurin fluorescence, 24 h, PK04 Diversity Set (AID 1172); conditions: higher = more signal
[2] = basal S. cerevisiae growth modulation, no modifier, primary screen, OD600, strain BY4716, 24 h, basal condition (AID 1173); conditions: OD600, 24 h, higher = more signal, called active from +8 up or from −8 down
[3] = MM1S myeloma cell viability, profiling panel, resazurin fluorescence, basal, 24 h, PK04 Diversity Set (AID 1174); conditions: higher = more signal, called active from +8 up or from −8 down;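 further: MM1S multiple myeloma cell line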
[4] = target: Dihydroorotate dehydrogenase (quinone), mitochondrial (Plasmodium falciparum (isolate 3D7)) (UniProt Q08210); assay: PfDHODH enzyme inhibitors, primary screen, biochemical, C-terminal His tag, absorbance 600 nm (AID 1175); conditions: DCIP absorbance 600 nm, higher = more signal, called active from +8 up or from −8 down;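 further: recombinant parasite enzyme with a five histidine tag at its C terminus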
Chain of Dihydroorotate dehydrogenase (quinone), mitochondrial (Plasmodium falciparum (isolate 3D7)) (Q08210 whole entry, looked up): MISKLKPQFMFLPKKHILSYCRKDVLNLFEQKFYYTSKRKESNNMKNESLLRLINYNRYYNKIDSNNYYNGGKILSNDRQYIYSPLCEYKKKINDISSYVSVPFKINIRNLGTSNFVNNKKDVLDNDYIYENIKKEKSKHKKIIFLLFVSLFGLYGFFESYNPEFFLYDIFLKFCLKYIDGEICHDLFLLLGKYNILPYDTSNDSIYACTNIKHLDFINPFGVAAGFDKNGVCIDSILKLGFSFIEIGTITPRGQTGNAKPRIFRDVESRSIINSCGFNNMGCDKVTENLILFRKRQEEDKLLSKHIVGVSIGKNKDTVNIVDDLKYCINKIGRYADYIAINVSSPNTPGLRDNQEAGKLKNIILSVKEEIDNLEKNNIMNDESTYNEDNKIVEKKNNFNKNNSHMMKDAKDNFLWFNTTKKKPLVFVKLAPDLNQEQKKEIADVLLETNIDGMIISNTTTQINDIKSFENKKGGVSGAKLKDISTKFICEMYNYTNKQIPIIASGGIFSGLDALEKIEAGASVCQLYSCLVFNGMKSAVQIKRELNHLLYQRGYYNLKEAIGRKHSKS

[5] = P. aeruginosa biofilm formation inhibitors, primary screen, strain PAO1, LB-PBS medium, absorbance 600 nm (AID 1176); conditions: P. aeruginosa PAO1 growth/biofilm, A600, 12 h; higher = more signal
[6] = S. cerevisiae RM11-1a growth modifiers, primary screen, strain RM11-1a, OD600, basal, 24 h (AID 1177); conditions: OD600, 24 h, higher = more signal, called active from +8 up or from −8 down;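 further: cultures grown under basal conditions with no added stressor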
[7] = E. coli acrAB mutant growth effects, primary screen, E. coli filamentation inducers, strain DRC39, OD650, 24 h (AID 1178); conditions: higher = more signal, called active from +8 up or from −8 down;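 further: growth measured as culture turbidity by optical density at 650 nm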
[8] = E. coli acrAB mutant growth effects, primary screen, E. coli filamentation inducers, strain DRC39, OD650, 48 h (AID 1179);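 further: screen aims at cell division blockers that make cells filament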; conditions: E. coli DRC39 delta-acrAB growth, higher = more signal, called active from +8 up or from −8 down
[9] = RPMI8226 myeloma cell viability, profiling panel, resazurin fluorescence, basal, 24 h, PK04 Diversity Set (AID 1180); conditions: higher = more signal;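 further: RPMI8826 multiple myeloma cell line at 5000 cells per well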
[10] = target: E3 ubiquitin-protein ligase XIAP (Homo sapiens) (UniProt P98170); assay: XIAP binders, primary screen, biophysical, small-molecule microarray, fluorescence 635 nm (AID 1181); conditions: small-molecule microarray binding, higher = more signal;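 further: score merges 667 nm emission and signal to noise over triplicate slides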
Chain of E3 ubiquitin-protein ligase XIAP (Homo sapiens) (P98170 whole entry, looked up): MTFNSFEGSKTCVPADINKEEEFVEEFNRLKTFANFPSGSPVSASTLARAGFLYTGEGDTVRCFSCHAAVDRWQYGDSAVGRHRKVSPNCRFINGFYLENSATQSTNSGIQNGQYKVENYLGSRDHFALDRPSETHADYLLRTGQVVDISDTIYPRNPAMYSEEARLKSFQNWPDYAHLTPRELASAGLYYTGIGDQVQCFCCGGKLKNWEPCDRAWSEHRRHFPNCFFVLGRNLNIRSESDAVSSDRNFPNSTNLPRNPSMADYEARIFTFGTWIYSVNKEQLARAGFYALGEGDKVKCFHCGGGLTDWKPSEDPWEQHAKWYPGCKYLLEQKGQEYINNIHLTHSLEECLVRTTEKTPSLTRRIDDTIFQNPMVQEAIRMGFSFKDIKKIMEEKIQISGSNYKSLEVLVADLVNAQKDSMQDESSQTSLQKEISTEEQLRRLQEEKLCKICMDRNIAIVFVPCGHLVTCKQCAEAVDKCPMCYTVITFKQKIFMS

[11] = system: XIP peptide (Xip251-270) binding; assay: small-molecule binders of XIP peptide, primary screen, biochemical, small-molecule microarray, fluorescence 635/667 nm, 0.1 µg/mL protein (AID 1182); conditions: fluorescent protein binding, 635 nm, higher = more signal, called active from +8 up or from −8 down
[12] = system: XIP peptide (Xip251-270); assay: small-molecule binders of XIP peptide, primary screen, biochemical, small-molecule microarray, fluorescence 635/667 nm, 0.5 µg/mL protein (AID 1183); conditions: small-molecule microarray binding, fluorescence 635 nm; higher = more signal
[13] = Plasmodium falciparum growth inhibition, primary screen, strain 3D7, DAPI fluorescence, 100 nL (AID 1184);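 further: parasites grown inside human red blood cells in medium with human serum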; conditions: P. falciparum 3D7 growth, 3 d, higher = more signal
[14] = target: Homeobox protein Hox-A13 (Mus musculus) (UniProt Q62424); assay: inhibitors of HoxA13-DNA binding, primary screen, biochemical, fluorescence polarization, labeled oligonucleotide (AID 1185); conditions: 15 min, higher = more signal, called active from +8 up or from −8 down
Chain of Homeobox protein Hox-A13 (Mus musculus) (Q62424 whole entry, looked up): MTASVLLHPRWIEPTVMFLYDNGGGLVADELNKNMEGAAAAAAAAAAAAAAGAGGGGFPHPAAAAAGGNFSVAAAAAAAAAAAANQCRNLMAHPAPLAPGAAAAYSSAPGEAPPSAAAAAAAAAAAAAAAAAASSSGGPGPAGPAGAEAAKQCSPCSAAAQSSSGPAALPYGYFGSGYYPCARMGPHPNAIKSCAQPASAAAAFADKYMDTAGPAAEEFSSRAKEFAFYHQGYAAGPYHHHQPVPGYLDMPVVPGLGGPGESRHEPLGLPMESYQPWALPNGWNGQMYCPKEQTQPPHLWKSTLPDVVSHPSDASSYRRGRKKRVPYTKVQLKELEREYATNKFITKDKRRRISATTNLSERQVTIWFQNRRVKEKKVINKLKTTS

[15] = inhibitors of hydroxyurea-induced Chk1 phosphorylation, primary screen, imaging, HeLa, phospho-Chk1 antibody, percent positive cells (AID 1186); conditions: hydroxyurea-induced phospho-Chk1 immunofluorescence imaging, higher = more signal
[16] = inhibitors of hydroxyurea-induced Chk1 phosphorylation, primary screen, imaging, HeLa, phospho-Chk1 nuclear intensity (AID 1187); conditions: hydroxyurea-induced phospho-Chk1 immunofluorescence imaging, higher = more signal

Compound	z-score [1]	z-score [2]	z-score [3]	composite z-score [4]	z-score [5]	z-score [6]	z-score [7]	z-score [8]	z-score [9]	composite z-score [10]	composite z-score [11]	composite z-score [12]	z-score [13]	z-score [14]	z-score [15]	z-score [16]
Cc1ccc(S[C@]2(C(=O)NCCCN(C)C)CC(=O)N(Cc3ccccc3C(F)(F)F)[C@@H]2c2ccc(CO)cc2)cc1	-0.758	-0.362 (inactive)	0.515 (inactive)	-0.0819 (inactive)	-0.0807 (inactive)	-0.329 (inactive)	0.252 (inactive)	0.164 (inactive)	0.119	-0.267	0.0209 (inactive)	-0.328	-1.02	-1.25 (inactive)	-0.0292 (inactive)	0.135 (inactive)
COc1ccc(/C=C/C=O)cc1	-0.316	-3.59 (inactive)	-0.998 (inactive)	-0.291 (inactive)	0.0061 (inactive)	0.313 (inactive)	0.154 (inactive)	0.0154 (inactive)	-0.495	0.128	-0.338 (inactive)	0.185	1.01	0.0055 (inactive)	0.0257 (inactive)	0.0335 (inactive)
NC(=O)[C@@H]1[C@H]2C(=O)O[C@H](c3ccccc3)[C@H](c3ccccc3)N2[C@H](c2ccc(O)cc2)[C@@]12C(=O)Nc1ccccc12	0.363	-1.39 (inactive)	0.307 (inactive)	-0.565 (inactive)	0.449 (inactive)	-0.665 (inactive)	0.385 (inactive)	-0.766 (inactive)	-0.224	0.0073	0.138 (inactive)	0.507	-1.28	-5.09 (inactive)	-0.0838 (inactive)	-0.0447 (inactive)
CC(C)=CCCC(C)=CC(O)C1C=CC2C(=O)N(C)C(=O)C2N1Nc1ccccc1 (stereo not given)	-1.34	-4.94 (inactive)	-1.37 (inactive)	0.0684 (inactive)	1.51 (inactive)	0.938 (inactive)	-0.261 (inactive)	0.0052 (inactive)	-2.03	0.123	0.438 (inactive)	0.624	-0.49	-3.34 (inactive)	-1.1 (inactive)	-1.34 (inactive)
COc1cc(COC(C)=O)ccc1OC(C)=O	0.858	-0.715 (inactive)	0.101 (inactive)	-0.942 (inactive)	0.317 (inactive)	-1.35 (inactive)	1.17 (inactive)	0.871 (inactive)	0.614	-0.269	-0.603 (inactive)	0.213	0.287	0.579 (inactive)	-1.08 (inactive)	-1.53 (inactive)
N#Cc1ccc(NN2C(C(O)C(c3ccccc3)c3ccccc3)C=CC3C(=O)N(c4ccccc4)C(=O)C32)cc1 (stereo not given)	-0.554	0.551 (inactive)	-1.17 (inactive)	0.0998 (inactive)	0.35 (inactive)	0.826 (inactive)	-0.135 (inactive)	0.832 (inactive)	0.0951	0.0849	0.424 (inactive)	0.646	-0.231	1.55 (inactive)	0.377 (inactive)	0.484 (inactive)
O=C1O[C@@H](c2ccccc2)[C@@H](c2ccccc2)N2[C@@H](c3ccccc3OCCO)[C@]3(C(=O)Nc4ccccc43)[C@@H](C(=O)Nc3nc4ccccc4s3)[C@H]12	-0.699	0.583 (inactive)	-2.95 (inactive)	0.905 (inactive)	1.36 (inactive)	1.11 (inactive)	-0.986 (inactive)	-1.25 (inactive)	-5.15	0.0975	1.13 (inactive)	0.797	-1.54	1.91 (inactive)	0.489 (inactive)	0.794 (inactive)
CN(C)CCCCCCNC(=O)[C@H]1C[C@H]2C(=O)N3CCC[C@H]3C(=O)N2[C@H]1c1ccc(O)cc1	-0.564	-0.444 (inactive)	0.472 (inactive)	-1.76 (inactive)	1.44 (inactive)	-0.327 (inactive)	0.113 (inactive)	-0.523 (inactive)	-0.0213	0.23	1.75 (inactive)	0.926	-1.15	-0.246 (inactive)	-0.0982 (inactive)	0.307 (inactive)
NC(=O)N1C(=O)C2C(C1=O)C1C=C(c3ccc(CO)cc3)C2C(c2cccs2)N1Cc1cccc(OC(F)(F)F)c1 (stereo not given)	-0.532	-4.02 (inactive)	-0.683 (inactive)	-8.36 (active)	-0.79 (inactive)	-1.87 (inactive)	-5.27 (inactive)	-4.66 (inactive)	-0.452	0.278	0.0478 (inactive)	-0.814	-2.86	-1.04 (inactive)	0.0422 (inactive)	0.723 (inactive)
CC(C)C(=C=CC[C@H](O)c1ccc(OCCO)cc1)CCO	0.933	-1.87 (inactive)	-0.69 (inactive)	-0.324 (inactive)	0.825 (inactive)	-0.269 (inactive)	-0.732 (inactive)	-0.794 (inactive)	-0.0148	0.223	0.427 (inactive)	-0.107	-2.19	-3.96 (inactive)	0.805 (inactive)	0.505 (inactive)
